NALP1 inh: inhibitors of NALP1 inflammasome in yeast. inhibition, % at 10 µM. AID 2071. S. cerevisiae NALP1/ASC/caspase-1 growth, X-gal OD620, 72 h. 280,000 tested, 0.61% active; in the data active = inhibition mostly above about 24%, no sharp cut-off; inactive = mostly below about 32%
PfHsp90 set2: growth inhibition of yeast expressing Plasmodium Hsp90 | S. cerevisiae expressing PfHsp90, BacTiter-Glo ATP, 48 h; yeast lacking PDR1 and PDR3 efflux regulators | inhibition, % at 9.4 µM | 310,000 tested, 0.32% active | AID 504621;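 active = every replicate shows inhibition above about 80%, whatever the replicate mean, limit read from the data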;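 note: 0% = DMSO neutral controls and 100% = 20 µM radicicol positive controls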
tim10-1 inh: tim10-1 yeast growth inhibition | S. cerevisiae tim10-1 ts strain growth, BacTiter-Glo, 24 h | inhibition, % at 20 µM | 330,000 tested, 2.2% active | AID 463190;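 active = inhibition of at least 40%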;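 note: mutant grown at 25 °C; 0% = DMSO wells with yeast and 100% = wells holding no yeast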
tim23-1 inh: inhibits growth of tim23-1 mutant yeast | 330,000 tested, 1.3% active | S. cerevisiae tim23-1 growth, BacTiter-Glo luminescence, 24 h | inhibition, % at 20 µM | AID 463212;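 active = growth inhibition of the mutant yeast at or above 50%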;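 note: temperature-sensitive mutant grown at 25 °C; plate controls were DMSO-treated mutant yeast for no effect and medium wells lacking yeast for full effect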
SKKanGAS inh: inhibitors of SKKanGAS S. pyogenes growth in kanamycin (SK-promoter or general growth effect) | 300,000 tested, 1.3% active | BacTiter-Glo, 6 h | inhibition, % at 7.5 µM | AID 1662;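 active = mean replicate score, as percent of positive control median, at least 50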;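 note: strain carries kanamycin resistance gene driven by streptokinase promoter and grows in 40 µg/ml kanamycin; loss of luminescence reflects streptokinase promoter inhibition or plain growth inhibition; 0% = median of DMSO wells and 100% = positive control at its reference dose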
TIM10 inh: inhibits growth of TIM10 yeast strain | S. cerevisiae TIM10 strain growth, BacTiter-Glo luminescence, 24 h | inhibition, % at 10 µM | 330,000 tested, 1.4% active;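 active = inhibition of 40% or more at the single tested concentration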;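 note: wild-type TIM10 isogenic control strain grown at permissive 25 °C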
An asterisk follows results filed as active. Shown are actives, neighbours in structure and some others; about 4.8% of the full set was active somewhere.

Screening O=C1c2c(O)ccc(O)c2C(=O)c2c(NCCNCCO)ccc(NCCNCCO)c21 returned PfHsp90 set2 7, tim10-1 inh -31, tim23-1 inh -46 and TIM10 inh -186.
Cc1ccc(S(=O)(=O)Nc2ccc3ccccc3c2[N+](=O)[O-])cc1 was read as PfHsp90 set2 115*.
`Cc1ccc(NC(=S)N(CCN2CCCCC2)Cc2ccco2)cc1Cl` gave NALP1 inh 15, PfHsp90 set2 4, tim10-1 inh 17, tim23-1 inh -4, SKKanGAS inh -1 and TIM10 inh 13.
Screening CNc1nc(N)c([N+](=O)[O-])c(N2CCCCCC2)n1 returned NALP1 inh 19, PfHsp90 set2 -4, tim10-1 inh 27, tim23-1 inh 19, SKKanGAS inh 4 and TIM10 inh 7.
Cn1nc(-c2ccc(C(=O)N3CCN(Cc4ccccc4)CC3)cc2)c2ccccc2c1=O was read as NALP1 inh -8, PfHsp90 set2 -13, tim10-1 inh 24, tim23-1 inh 27, SKKanGAS inh -3 and TIM10 inh 19.
For CCOc1ccccc1NC(=O)NC1CCN(CC(=O)Nc2ccc3c(c2)OCCO3)CC1 the results were NALP1 inh -1, tim10-1 inh -57, tim23-1 inh -90, SKKanGAS inh 4 and TIM10 inh -33.
For COc1ccccc1NC(=S)N=Nc1c(O)[nH]c2ccc(Br)cc12 the results were NALP1 inh 24, PfHsp90 set2 23, tim10-1 inh 12, tim23-1 inh 9, SKKanGAS inh 93* and TIM10 inh 12.
Cc1ccccc1C(=O)Oc1cccc(Nc2ncnc3ccccc23)c1 was read as PfHsp90 set2 8, tim10-1 inh 38, tim23-1 inh 2, SKKanGAS inh 75* and TIM10 inh 8.
`O=C(Nc1ccccc1)C(=O)Nc1ccc2c(c1)N(C(=O)C1CC1)CCC2` gave tim10-1 inh 22, tim23-1 inh 30, SKKanGAS inh 55* and TIM10 inh 13.
For COc1nc(C)cc(C)c1S(=O)(=O)c1ccccc1C the results were NALP1 inh 18, PfHsp90 set2 -3, tim10-1 inh 2, tim23-1 inh 11, SKKanGAS inh 7 and TIM10 inh -8.
Screening Cn1ccnc1SCC(=O)Nc1nc2c(F)c(F)c(F)cc2s1 returned NALP1 inh 36*, PfHsp90 set2 -6, tim10-1 inh 3, tim23-1 inh -10, SKKanGAS inh 2 and TIM10 inh 3.
c1ccc(Nc2nc(-c3cccnc3)cs2)nc1 was read as NALP1 inh 13, PfHsp90 set2 -8, tim10-1 inh 10, tim23-1 inh -4, SKKanGAS inh -11 and TIM10 inh 12.
`CC(NC(=O)Nc1nnc(C(F)(F)F)s1)(C(F)(F)F)C(F)(F)F` gave NALP1 inh 3, PfHsp90 set2 10, tim10-1 inh 22, tim23-1 inh 21, SKKanGAS inh 84* and TIM10 inh 15.
Screening Cc1cc(C)c(C(=O)Nc2ccc(Br)c(C(F)(F)F)c2)c(C)c1 returned NALP1 inh 13, PfHsp90 set2 19, tim10-1 inh 29, tim23-1 inh 24, SKKanGAS inh 72* and TIM10 inh 33.
CN1CCN(S(=O)(=O)c2ccc(NC(=O)Nc3cccc(Cl)c3)cc2)CC1 was read as NALP1 inh 1, PfHsp90 set2 -10, tim10-1 inh 9, tim23-1 inh -2, SKKanGAS inh -10 and TIM10 inh -4.
Nc1nc(CN2CCN(c3cccc(Cl)c3)CC2)nc(N2CCCc3ccccc32)n1 was read as NALP1 inh 2, PfHsp90 set2 17, tim10-1 inh 37, tim23-1 inh 46, SKKanGAS inh 91* and TIM10 inh 20.
Screening Clc1ccc(SCc2cc(Cl)nc(-c3ccccc3)n2)cc1 returned PfHsp90 set2 18, tim10-1 inh 13, tim23-1 inh 6, SKKanGAS inh 67* and TIM10 inh 0.
COc1cc(N)c(Cl)cc1C(=O)OCC(=O)c1cccs1 was read as NALP1 inh 13, PfHsp90 set2 -6, tim10-1 inh -25, tim23-1 inh 11, SKKanGAS inh -1 and TIM10 inh 13.
